Assay results taken from PubChem BioAssay AID651965 (National Center for Advancing Translational Sciences (NCATS), 2013).
Among all 340,000 compounds or so, about 6,400 (1.9%) were called active. Roughly 4% stayed inconclusive and do not appear here. The sample as a whole holds a higher share of actives than the screen did. Values without a mark were called inactive. The call rests on the fitted dose curve; in most records, active means well fitted falling curve with a large enough effect; inconclusive means small, poorly fitted or top-dose-only effect; inactive means no such curve, though single readings can be large or run the other way.

Biological target: ATP-dependent Clp protease proteolytic subunit (Bacillus subtilis (strain 168)) (UniProt P80244)
Sequence (P80244 whole entry, looked up): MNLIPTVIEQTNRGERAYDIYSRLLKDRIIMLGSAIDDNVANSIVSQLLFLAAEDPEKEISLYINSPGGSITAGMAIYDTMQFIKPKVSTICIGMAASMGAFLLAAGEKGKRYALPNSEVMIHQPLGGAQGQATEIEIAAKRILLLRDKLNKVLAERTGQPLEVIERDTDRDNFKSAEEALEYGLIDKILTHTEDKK
Experiment: qHTS Assay for Activators of ClpP; further: the source files actives as falling curves though it sought activators and does not explain the sign; nearly all actives have a fitted effect of over 65% in size
Details: purified B. subtilis ClpP, FRET peptide cleavage, 20 min; series mostly up to 57.5 µM; activity change, negative = active: at the top concentration
Method in brief: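 Buffer: 100 mM Tris/HCl pH8, 100 mM KCl, 0.05% low protease BSA, 2.5% glycerol, 0.01% Tween-20. ClpP 10 microg/mL final; 20 min RT; delta FRET normalized to ADEP and DMSO controls.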
Potency means the concentration at half of the fitted maximal effect.

| Compound | activity change, negative = active [%] | Potency |
| --- | --- | --- |
| COc1cc(C(O)c2nc(-c3cccc(C(=O)O)c3)cs2)ccc1F (stereo not drawn) | 3.5 | – |
| CN(C)c1cc[n+](Cc2ccccc2)cc1 | -0.0614 | – |
| Cc1cccc(C)c1NC(=O)CN1CCN(c2ccc(F)cc2)CC1 | -2.54 | – |
| CCn1c(=O)c(C(=O)NCc2ccc3c(c2)OCO3)c(O)c2ccccc21 | -2.41 | – |
| COCCN(CCOC)c1nc(N)c2c(N)nc3c(c2c1C#N)CC(=O)N3Cc1ccc(Cl)cc1 | – | 3.16 µM (active) |
| COc1ccc(C(=O)C(OP(=O)(OC)OC)c2ccccc2OC)cc1 (stereo not drawn) | -1.26 | – |
| Cc1ccc(C(=O)/C=C/c2c(C)nn(-c3ccccc3)c2Cl)cc1 | – | 6.31 µM (active) |
| OC(c1nnc(-c2ccccc2)o1)c1cccs1 (stereo not drawn) | -0.78 | – |
| O=C(NCc1cccnc1)c1cn(-c2ccccc2)nc1-c1cccs1 | -27.6 | – |
| CCCNC(=O)C1(C)CCN(C(=O)c2cc(F)ccc2C)C1 (stereo not drawn) | 0.883 | – |
| COc1ccc(CCNC(=O)c2ccc3c(c2)nc(C)n3-c2ccc(Br)cc2)cc1OC | -1.76 | – |
| COc1cccc(NC(=O)CN(C)C(=O)c2cc(Cl)nc3ccccc23)c1 | -5.28 | – |
| Cc1nc2c(c(C)nn2-c2ccccc2)c(C)c1C | -0.788 | – |
| CCCCNC(=O)c1nc(C2CCN(S(=O)(=O)c3ccc(F)c(F)c3)CC2)oc1-c1cccc(C(F)(F)F)c1 | -16.5 | – |
| Cc1cc(=O)[nH]c(SCc2ccc(Cl)cc2)n1 | 0.425 | – |
| CC(Oc1ccccc1[N+](=O)[O-])C(=O)N/N=C/c1ccoc1 (stereo not drawn) | -3.01 | – |
| CCN(CCCNC(=O)c1cc2cc3cc(OC)ccc3nc2s1)c1ccccc1 | -0.725 | – |
| CC1(C)CC(=O)C2=C(C1)Nc1cc(C(=O)c3ccccc3)ccc1NC2c1ccccn1 (stereo not drawn) | -1.17 | – |
| Cc1ccc(-c2cnc(NC(=O)CCC(=O)N(C)Cc3ccccc3)n2C)cc1 | -6.71 | – |
| Cc1nc2c(OCc3cccc(Cl)c3)cccn2c1N(C)CC1CC1 | -11.2 | – |
| Nc1ncnc2c1ncn2[C@@H]1O[C@H](C(=O)NCC(F)(F)F)[C@@H](O)[C@H]1O | 1.54 | – |

| Compound | activity change, negative = active [%] | Potency |
| --- | --- | --- |
| O=C(NCc1ccccc1)C(c1ccc(F)cc1)N1CCN(C(=O)C2CCCO2)CC1 (stereo not drawn) | -1.43 | – |
| CCc1nc2ccc(C(=O)N3CCN(c4cc(Cl)ccc4C)CC3)cc2nc1CC | -26.7 | – |
| Cc1c(-c2cccc(NC(=O)C(C)(C)C)c2)nc2ncccn12 | 4.79 | – |
| CC(C)(C)C1CCc2c(sc3nc(SCC(N)=O)nc(N)c23)C1 (stereo not drawn) | -15.5 | – |
| COc1ccc(Br)c(Cn2c(C)c(C(=O)NCc3cccs3)sc2=O)c1 | 1.44 | – |
| CCc1nc2ccc(C(=O)N(C)Cc3ccco3)cn2c1N(C)C(=O)Cc1ccccc1 | -2.03 | – |
| COCCn1c(=O)[nH]c2cc(C(=O)NCc3cccnc3)ccc2c1=O | – | 28.2 µM (active) |
| COC(=O)Cc1cc(=O)oc2c(C)c(O)ccc12 | – | 15.8 µM (active) |
| CCc1nc(Nc2ccc(NC(C)=O)cc2)c2oc3ccccc3c2n1 | 35.9 | – |
| CCOC(=O)c1c(-c2ccc(OC)cc2)oc2ccc(OCc3ccc(C(=O)OC)cc3)cc12 | 3.62 | – |
| O=C1Nc2ccccc2-n2nnnc2C1N1CCN(c2cccc(C(F)(F)F)n2)CC1 (stereo not drawn) | -20 | – |
| COc1cc2nc(N3CCCN(C)CC3)nc(NC(C)C)c2cc1OC | 4.14 | – |
| Cc1ccc(-c2cnc(NCc3ccc(C(C)C)cc3)n2C)cc1 | – | 28.2 µM (active) |
| CC(C)C(=O)Nc1ccc2c(c1)oc1ccccc12 | -15.9 | – |
| Cc1ccc(-c2cc(C(=O)NC3CCN(Cc4ccccc4)CC3)c3ccccc3n2)cc1 | -0.514 | – |
| O=C(O)CCC(=O)N(Cc1ccccc1)Cc1ccccc1 | 1.29 | – |
| CCOC(=O)c1cc2c(n(-c3ccc(C)cc3)c1=O)CCCC2=O | – | 31.6 µM (active) |
| Cc1cccc(-c2nnc(SC(C)C(=O)Nc3ccccc3)n2C)c1 (stereo not drawn) | -2.03 | – |
| COC(=O)[C@]12CCCCC=C1N(Cc1ccc3c(c1)OCO3)C(=O)[C@H](CC(=O)NCc1cccs1)C2 | -1.48 | – |
| CCN1C(=O)[C@H]2[C@@H](c3ccc(-c4ccc(OC)cc4)cc3)N[C@@](Cc3ccccc3)(C(=O)OC)[C@H]2C1=O | 1.06 | – |
| CC1=C2C(=O)OC(c3ccoc3)C2(C)CCC1 (stereo not drawn) | – | 25.1 µM (active) |

| Compound | activity change, negative = active [%] | Potency |
| --- | --- | --- |
| CCC1(CC)Cc2ccccc2-c2nc(CCl)[nH]c(=O)c21 | -8.14 | – |
| OCCc1ccc(NCCc2ccco2)cc1 | -2.59 | – |
| Cc1cc(=O)oc2cc(OCC3CC(c4ccccc4Cl)=NO3)ccc12 (stereo not drawn) | – | 28.2 µM (active) |
| Cc1nc(NCc2ccccc2)c(C(N)=O)c2c1COC(C)(C)C2 | – | 22.4 µM (active) |
| O=C(Nc1cccc(NC(=O)N2CCN(c3ccccc3)CC2)c1)N1CCN(c2ccccc2)CC1 | -1.46 | – |
| Cc1ccc(S(=O)(=O)N2CCN(c3ccccc3)CC2)cc1C | – | 17.8 µM (active) |
| Cc1ccccc1-c1csc(C(O)c2cccc(Cl)c2)n1 (stereo not drawn) | -1.81 | – |
| CCOC(=O)C1CCCN(C(=O)c2cccc3ccccc23)CC1 (stereo not drawn) | 0.267 | – |
| CCOc1n[nH]c(-c2ccccc2)n1 | -0.612 | – |
| COc1cccc(C(O)c2ncc(-c3ccc4ccccc4c3)[nH]2)c1 (stereo not drawn) | 5.1 | – |
| Cc1ccccc1S(=O)(=O)N1[C@@H](c2cccc(Cl)c2)C(C(=O)OC(C)(C)C)=CC[C@H]1c1ccc(Cl)cc1 | -4.28 | – |
| CCC(C)(C)NC(=O)/C=C/c1cc(OC)c(OC)c(S(=O)(=O)N2CCc3ccccc32)c1 | 1.65 | – |
| Cc1ccc(NC(=O)Nc2nnc(-c3ccncc3)s2)cc1 | -17.4 | – |
| C[N+](C)(CCCCCC[N+](C)(C)CCCN1C(=O)c2cccc3cccc(c23)C1=O)CCCN1C(=O)c2cccc3cccc(c23)C1=O | 4.06 | – |
| CC(C)(C)c1nc(NCC2CCCO2)c2nnn(Cc3ccccc3)c2n1 (stereo not drawn) | -0.0891 | – |
| CCOC(=O)CSC1=Nc2ccccc2C2=NC(CCC(=O)NCc3ccc(F)cc3)C(=O)N12 (stereo not drawn) | 4.54 | – |
| O=C(Nc1cc(C(F)(F)F)ccc1Cl)c1nc2ccccc2nc1N1CCCCC1 | 0.902 | – |
| Cc1cc(C)n2c(NCc3ccccc3)c(CC(C)C)nc2n1 | -1.15 | – |
| O=C(COC(=O)c1ncc(Cl)c(Cl)c1Cl)NNC(=O)c1ccccc1 | -0.929 | – |
| O=C(Nc1ccc2nc(SCC(=O)N3CCCc4ccccc43)sc2c1)c1ccc(F)cc1 | – | 28.2 µM (active) |
| COc1cccc2c(O)cc(=O)n(C)c12 | – | 35.5 µM (active) |
